Source: PubChem BioAssay
TRHR agonist – qHTS for Small Molecule Agonists and Allosteric Enhancers of Human TRH Receptor: Primary Screen for Agonists. TRHR cells, calcium flux fluo-8, FDSS agonist mode. AID 493084, 2011. activation, % at 2 µM. 360,000 tested, 0.18% active. Thyrotropin-releasing hormone receptor (Homo sapiens), P34981; also: 0% is about no effect
Target sequence (P34981 whole entry, looked up): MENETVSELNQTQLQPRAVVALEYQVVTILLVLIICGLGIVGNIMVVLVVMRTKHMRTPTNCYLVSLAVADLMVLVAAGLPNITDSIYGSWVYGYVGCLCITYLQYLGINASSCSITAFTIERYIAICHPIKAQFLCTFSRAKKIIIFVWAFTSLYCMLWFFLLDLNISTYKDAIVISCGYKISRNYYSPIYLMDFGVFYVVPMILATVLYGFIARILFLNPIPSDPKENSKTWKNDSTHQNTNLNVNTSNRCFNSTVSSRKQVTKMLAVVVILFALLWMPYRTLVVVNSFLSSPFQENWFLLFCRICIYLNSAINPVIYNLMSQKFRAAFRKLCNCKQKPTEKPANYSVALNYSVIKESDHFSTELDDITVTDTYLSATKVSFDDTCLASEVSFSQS
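Steps: seed TRHR cells overnight; add fluo-8 no-wash Ca dye, RT 30 min–1.5 h; record 10 s baseline; pin-transfer compounds; monitor fluorescence 1 cycle/s for the agonist window. Calcium increases flag candidate agonists.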
D1 ag – Allosteric Agonists of the Human D1 Dopamine Receptor: qHTS | activation, % at 2 µM | 360,000 tested, 1% active | AID 504660, 2011 | HEK293 T-REx D1 cells, calcium flux, agonist mode | D(1A) dopamine receptor (Homo sapiens), P21728; also: 0% is about no effect
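Tetracycline-induced HEK293 TREx D1 cells, force-coupled to calcium signalling, were dye-loaded with a no-wash calcium kit. Compound was pin-added after a 10 s baseline. Fluorescence was read kinetically at 1 cycle/s for 180 s, with calcium rises flagged as agonism.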
D1 antagonist – Antagonist of Human D 1 Dopamine Receptor: qHTS | D(1A) dopamine receptor (Homo sapiens), P21728 | HEK293 TREx D1 cells, calcium flux, dopamine EC80; active compounds read low | activity change, negative = inhibition, % at 10 µM | 360,000 tested, 3.2% active | AID 504652, 2011; in the data active = activity change below about -30%; also: % is scaled to controls: 0 for no effect and ±100 for the full control effect
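Tetracycline-induced HEK293 T-REx cells with force-coupled D1 receptor were loaded with a no-wash calcium dye. Compound was added after a 10 s baseline and read kinetically for 180 s; EC80 dopamine was then added and calcium flux followed another 180 s.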
D1 PAM – Potentiators of Human D1 Dopamine Receptor: qHTS | D(1A) dopamine receptor (Homo sapiens), P21728 | HEK293 TREx D1 cells, calcium flux, dopamine EC20 potentiation | potentiation, % at 10 µM | 360,000 tested, 0.036% active; in the data active = potentiation above about 30%; also: 0% is about no effect
TRHR PAM – qHTS for Small Molecule Agonists and Allosteric Enhancers of Human TRH Receptor: Primary Screen for Enhancers | enhancement, % at 2 µM | 360,000 tested, 0.66% active | AID 493056, 2011 | Thyrotropin-releasing hormone receptor (Homo sapiens), P34981 | TRHR cells, fluo-8 calcium fluorescence, EC20 TRH enhancement; in the data active = enhancement above about 30%; also: 0% is about no effect
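TRHR-expressing cells loaded with fluo-8 calcium dye were read kinetically (ex 480/em 530) during compound addition, then stimulated with an EC20 of TRH (10 nM final). Enhancement of the Gq-mediated intracellular calcium response was scored.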
Starred values were filed as active, the others as inactive; . = no result shown. Rows were chosen to be rich in hits. Some 4.6% of all compounds tested hit in one or more screens of this group. Rule as the data show it, unless noted: active = activation above about 30%; inactive = the rest.

SMILES | TRHR agonist | D1 ag | D1 antagonist | D1 PAM | TRHR PAM
Cc1ccc(C(C)C)c(OCCNCCc2ccccc2)c1 | 0.4 | 57.8* | -1.4 | 21.4 | -1.2
COc1cccc(-c2ncc3ccccc3c2COC(=O)c2ccccc2C(=O)O)c1 | -0.3 | -0.1 | . | 6.6 | 1.9
C/C(=C\c1ccccc1)C(=O)c1c(C)cc(C)[nH]c1=O | 0.6 | -3.2 | 21.1 | 2.9 | 31.7*
Cc1ccc(-n2c(C)cc(/C=N/NC(=O)Cn3c4ccccc4c(=O)c4ccccc43)c2C)cc1 | -0.6 | 1.1 | 7.3 | 5.5 | 32.6*
CCOc1cc2c(cc1OCC)CN(C(=O)c1cccc(S(=O)(=O)N3CCCC3)c1)CC2 | -1.8 | -0.1 | -36.0* | 1.1 | 3.5
CCCCOc1ccc(CNC(=O)NS(=O)(=O)c2ccc(OCC)cc2)cc1 | -0.6 | -0.3 | -7.1 | -5.3 | 7.6
O=C1C(Cl)=C(Nc2ccccc2)C(=O)c2ccccc21 | -0.7 | 6.8 | -57.8* | -6.9 | -17.7
O=C(COC(=O)COc1ccc(Cl)cc1Br)NCc1cccs1 | -0.4 | 0.5 | -31.9* | -9.2 | 11.7
O=C1C(=O)N(CC2CCCO2)C(c2ccccc2[N+](=O)[O-])/C1=C(/O)c1ccccc1 (stereo unspecified) | -0.3 | 1.6 | 1.5 | -8.9 | 10.1
Cc1cccc(C)c1NC(=O)CNC(=O)c1ccc(NS(=O)(=O)c2ccc3[nH]c(=O)[nH]c3c2)cc1 | 0.1 | 2.8 | 5.0 | -0.7 | -2.1
O=C(CCS(=O)(=O)c1cc2c(cc1Cl)NC(=O)CO2)NCc1ccc(F)cc1 | 0.4 | 1.1 | -34.7* | -6.2 | -3.6
C/C=C/COC(=O)C1=C(C)NC(=O)NC1c1ccc2c(c1)OCO2 (stereo unspecified) | -0.4 | 0.1 | 3.8 | -8.0 | 2.4
COc1ccc(C(=O)Nc2ccc(S(=O)(=O)NC(C)=O)cc2)cc1[N+](=O)[O-] | 0.7 | 1.6 | 5.6 | -1.8 | 4.7
CN(Cc1cnn(C)c1)Cc1nc(-c2ccc(Cl)cc2)no1 | 0.9 | 5.5 | 1.9 | -4.7 | 0.4
Cc1noc2ncnc(NCCc3ccccc3)c12 | 2.4 | 23.0 | -22.5 | -2.0 | -11.9
COc1ccccc1N1CCN(Cc2cc3c(cc2O)OCO3)CC1 | 0.8 | 2.8 | -36.8* | -8.4 | -7.5
CCCC(=O)C1=C(O)C(C(=O)OC)C(C)(C)CC1=Nc1ccccc1 (stereo unspecified) | -0.5 | 1.3 | -45.7* | -2.8 | -3.7
Cc1cc(Oc2c(C(F)(F)F)oc3c(CN4CCC(C)CC4)c(O)ccc3c2=O)cc(C)c1Cl | 0.2 | -1.0 | -7.2 | -4.0 | 10.0
O=C(Nc1ccc(C(=O)NCCCN2CCN(c3ccccc3)CC2)cc1)C1=CSCCO1 | 5.1 | 35.5* | -38.7* | -7.5 | 10.2
Cc1ccc(C(=O)NCCCN2CCOCC2)cc1S(=O)(=O)N1CCCCC1 | 0.1 | 2.6 | 2.3 | -5.6 | 0.1
CN1C(=O)c2cccc3c(Cl)ccc(c23)C1=O | 0.4 | 2.9 | 3.5 | 1.1 | -2.0
O=C(Nc1ccc(N2CCN(C(=O)c3ccccc3F)CC2)cc1)c1ncn[nH]1 | -0.2 | 2.4 | 3.2 | 0.3 | 33.5*
CCCOc1ccc(/C=N/NC(=O)C(=O)Nc2ccccn2)cc1 | 1.4 | 2.1 | 0.0 | 20.9 | 3.2
O=C(/C=C/c1ccc2c(c1)OCO2)N1CCN(c2ccc(Cl)cc2)CC1 | -0.4 | 2.9 | -0.5 | 6.8 | -6.7
O=C(/C=C/c1cccs1)N1CCN(Cc2ccc3c(c2)OCO3)CC1 | -0.1 | 1.0 | 1.4 | -4.2 | 0.8
CSc1ccc(C2c3c(oc4cc(C)cc(C)c4c3=O)C(=O)N2CCO)cc1 (stereo unspecified) | 0.8 | 0.0 | -46.4* | -0.8 | 4.8
CCOC(=O)c1sc(NC(=O)c2ccccc2)cc1C | -0.2 | 42.4* | -13.9 | -6.0 | 4.3
Cc1nc2ncnn2c(N2CCN(C(=O)c3cccc(F)c3)CC2)c1Cc1ccccc1 | -1.3 | 2.1 | -91.1* | -4.5 | -7.8
CN(CC(=O)Nc1ccccc1Cl)CC(=O)c1c(N)n(Cc2ccccc2)c(=O)n(C)c1=O | 0.0 | 2.1 | -31.8* | 9.2 | 4.0
O=C(c1ccc2c(c1)N(Cc1cccc(Cl)c1)C(=O)c1ccccc1S2(=O)=O)N1CCC(Cc2ccccc2)CC1 | 0.6 | 4.7 | -34.1* | -2.8 | -1.3
